Experimental data: PubChem BioAssay
Active and inactive are the calls of the source.

Assays:
[1] = binders of probe aFSTL3 on microarray, primary screen, stem cell growth factor project, biochemical, small-molecule microarray, fluorescence 635/667 (AID 1064); settings: higher = more signal;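 further: measures binding of the biotinylated anti-FSTL3 antibody to printed compounds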
[2] = binders from COS7 lysate, DM2A8 probe, primary screen, torsin A project, cell lysate, small-molecule microarray, fluorescence 635/667 (AID 1065); settings: higher = more signal, COS7 lysate expressing mutant human TOR1A
[3] = binders of probe aFGF2 on microarray, primary screen, stem cell growth factor project, biochemical, small-molecule microarray, fluorescence 635/667 (AID 1067); settings: higher = more signal;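 further: measures binding of biotinylated aFGF2 protein to printed compounds on slides; z-score merges feature fluorescence and signal-to-noise across triplicate slides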
[4] = binders of probe aFGF10 on microarray, primary screen, stem cell growth factor project, biochemical, small-molecule microarray, fluorescence 635/667 (AID 1071); settings: higher = more signal;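 further: score merges 667 nm spot intensity and signal to noise from triplicate slides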
[5] = target: Neurogenic locus notch homolog protein 2 (Homo sapiens) (UniProt Q04721); experiment: Notch2 binders on small-molecule microarrays, primary screen, biochemical, small-molecule microarray, 635 nm fluorescence, stem cell growth factors (AID 1073); settings: Notch2 binding, higher = more signal
[6] = target: Pro-neuregulin-1, membrane-bound isoform (Homo sapiens) (UniProt Q02297); experiment: NRG1 binders on small-molecule microarrays, primary screen, psychiatric disease protein project, biochemical, small-molecule microarray, fluorescence 635/667 (AID 1075); settings: NRG1 binding, 635 nm fluorescence, higher = more signal;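 further: score combines 667 nm spot fluorescence with signal to noise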
[7] = test system: Neuregulin-1 EGF-like domain; experiment: binders of neuregulin-1 EGF-like domain, primary screen, biochemical, small-molecule microarray, 635 nm fluorescence (AID 1081); settings: small-molecule microarray binding, higher = more signal;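 further: binding of the protein to compounds printed on small-molecule microarray slides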
[8] = FRG1 promoter luciferase signal modulators, primary screen, FRG1 inhibition for FSHD, cell-based, C2C12 myotubes, firefly/Renilla luciferase, luminescence (AID 1084); settings: higher = more signal, called active from +8 up or from −8 down
[9] = binders of probe aFST on microarray, primary screen, stem cell growth factor project, biochemical, small-molecule microarray, fluorescence 635/667 (AID 1086); settings: higher = more signal;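 further: score merges 667 nm fluorescence with signal-to-noise of each printed compound spot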
[10] = binders of probe aHhip on microarray, primary screen, stem cell growth factor project, biochemical, small-molecule microarray, fluorescence 635/667 (AID 1087); settings: higher = more signal;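 further: score merges spot fluorescence at 667nm with spot signal to noise ratio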

Chain of Pro-neuregulin-1, membrane-bound isoform (Homo sapiens) (Q02297 whole entry, looked up, the tested form may be a part, canonical isoform): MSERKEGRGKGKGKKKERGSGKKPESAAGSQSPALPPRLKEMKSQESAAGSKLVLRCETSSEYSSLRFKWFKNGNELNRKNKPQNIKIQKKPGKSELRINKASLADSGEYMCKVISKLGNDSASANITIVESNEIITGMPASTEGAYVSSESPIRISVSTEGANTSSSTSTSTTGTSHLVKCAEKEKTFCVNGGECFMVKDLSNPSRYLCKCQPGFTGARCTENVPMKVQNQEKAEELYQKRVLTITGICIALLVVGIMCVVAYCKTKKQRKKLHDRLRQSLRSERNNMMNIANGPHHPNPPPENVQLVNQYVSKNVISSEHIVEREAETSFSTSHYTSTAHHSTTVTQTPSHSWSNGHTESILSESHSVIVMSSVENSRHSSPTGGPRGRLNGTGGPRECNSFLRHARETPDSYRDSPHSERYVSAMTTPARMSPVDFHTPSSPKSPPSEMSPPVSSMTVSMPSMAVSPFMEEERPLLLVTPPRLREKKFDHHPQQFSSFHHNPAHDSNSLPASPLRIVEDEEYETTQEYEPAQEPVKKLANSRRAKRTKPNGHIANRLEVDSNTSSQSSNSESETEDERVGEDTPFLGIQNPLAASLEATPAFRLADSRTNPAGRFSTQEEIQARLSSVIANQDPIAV
Chain of Neurogenic locus notch homolog protein 2 (Homo sapiens) (Q04721 whole entry, looked up, canonical isoform): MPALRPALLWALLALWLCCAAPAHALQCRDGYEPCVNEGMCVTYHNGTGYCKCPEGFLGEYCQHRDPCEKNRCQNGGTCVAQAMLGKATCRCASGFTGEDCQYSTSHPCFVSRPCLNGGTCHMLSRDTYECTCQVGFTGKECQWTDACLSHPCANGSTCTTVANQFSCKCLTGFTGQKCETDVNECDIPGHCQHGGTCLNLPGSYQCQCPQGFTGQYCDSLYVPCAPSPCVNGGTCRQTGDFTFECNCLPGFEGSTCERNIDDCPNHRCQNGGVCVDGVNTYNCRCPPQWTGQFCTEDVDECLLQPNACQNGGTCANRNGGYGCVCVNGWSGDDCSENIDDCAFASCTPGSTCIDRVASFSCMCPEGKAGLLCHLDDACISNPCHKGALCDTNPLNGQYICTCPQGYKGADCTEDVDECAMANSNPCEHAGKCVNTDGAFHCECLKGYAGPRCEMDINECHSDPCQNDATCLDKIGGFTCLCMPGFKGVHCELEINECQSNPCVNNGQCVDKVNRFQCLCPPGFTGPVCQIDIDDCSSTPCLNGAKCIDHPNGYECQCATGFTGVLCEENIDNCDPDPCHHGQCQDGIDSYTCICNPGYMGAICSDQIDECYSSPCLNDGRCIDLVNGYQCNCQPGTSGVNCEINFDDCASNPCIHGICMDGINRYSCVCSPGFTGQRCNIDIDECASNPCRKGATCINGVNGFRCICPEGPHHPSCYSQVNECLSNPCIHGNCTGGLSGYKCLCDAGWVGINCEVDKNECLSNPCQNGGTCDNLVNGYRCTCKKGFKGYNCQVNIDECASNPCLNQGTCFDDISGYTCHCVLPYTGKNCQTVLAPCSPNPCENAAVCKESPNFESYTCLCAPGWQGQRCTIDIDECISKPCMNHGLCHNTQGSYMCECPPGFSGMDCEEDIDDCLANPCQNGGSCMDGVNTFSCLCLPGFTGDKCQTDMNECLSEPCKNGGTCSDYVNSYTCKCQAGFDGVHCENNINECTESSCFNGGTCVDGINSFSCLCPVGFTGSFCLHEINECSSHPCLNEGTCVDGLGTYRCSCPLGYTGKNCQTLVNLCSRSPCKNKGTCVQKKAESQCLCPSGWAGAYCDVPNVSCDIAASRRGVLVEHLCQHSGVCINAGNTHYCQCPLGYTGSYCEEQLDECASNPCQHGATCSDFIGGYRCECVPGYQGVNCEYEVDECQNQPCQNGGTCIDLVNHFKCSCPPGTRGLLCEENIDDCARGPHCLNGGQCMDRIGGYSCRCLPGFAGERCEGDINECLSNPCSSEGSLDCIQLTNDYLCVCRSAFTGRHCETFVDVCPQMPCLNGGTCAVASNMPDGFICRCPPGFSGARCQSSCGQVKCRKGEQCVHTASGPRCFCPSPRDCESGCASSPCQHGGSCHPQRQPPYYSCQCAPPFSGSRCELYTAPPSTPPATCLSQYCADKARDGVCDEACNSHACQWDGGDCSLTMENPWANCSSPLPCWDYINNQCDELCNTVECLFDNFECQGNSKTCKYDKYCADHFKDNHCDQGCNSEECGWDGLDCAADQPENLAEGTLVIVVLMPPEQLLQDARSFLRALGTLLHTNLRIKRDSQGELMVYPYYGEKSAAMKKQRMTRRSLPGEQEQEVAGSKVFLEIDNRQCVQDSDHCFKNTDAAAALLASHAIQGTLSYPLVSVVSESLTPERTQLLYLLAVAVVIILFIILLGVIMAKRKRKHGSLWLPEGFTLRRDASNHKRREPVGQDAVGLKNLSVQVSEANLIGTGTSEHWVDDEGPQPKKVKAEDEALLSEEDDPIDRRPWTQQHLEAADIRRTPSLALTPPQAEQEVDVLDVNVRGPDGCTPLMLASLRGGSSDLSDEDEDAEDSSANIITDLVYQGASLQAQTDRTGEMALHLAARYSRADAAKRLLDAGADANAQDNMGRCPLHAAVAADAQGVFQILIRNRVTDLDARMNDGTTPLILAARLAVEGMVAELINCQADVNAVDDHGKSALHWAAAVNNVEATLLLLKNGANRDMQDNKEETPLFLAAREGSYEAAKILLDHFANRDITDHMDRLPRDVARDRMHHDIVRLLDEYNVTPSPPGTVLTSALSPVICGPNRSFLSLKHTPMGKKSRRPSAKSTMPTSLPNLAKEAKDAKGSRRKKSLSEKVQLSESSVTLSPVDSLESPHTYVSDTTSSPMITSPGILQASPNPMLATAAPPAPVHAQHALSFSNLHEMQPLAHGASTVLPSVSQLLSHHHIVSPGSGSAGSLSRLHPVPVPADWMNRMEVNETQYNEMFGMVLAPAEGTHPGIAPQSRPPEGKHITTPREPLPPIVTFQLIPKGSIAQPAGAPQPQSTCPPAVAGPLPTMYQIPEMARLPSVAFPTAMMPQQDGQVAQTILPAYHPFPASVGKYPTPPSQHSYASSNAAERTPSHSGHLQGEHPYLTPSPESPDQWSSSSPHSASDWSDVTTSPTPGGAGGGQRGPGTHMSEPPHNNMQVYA

| SMILES | composite z-score [1] | composite z-score [2] | composite z-score [3] | composite z-score [4] | composite z-score [5] | composite z-score [6] | composite z-score [7] | z-score [8] | composite z-score [9] | composite z-score [10] |
| --- | --- | --- | --- | --- | --- | --- | --- | --- | --- | --- |
| COc1ccc(CCNC(=O)[C@@]2(C)c3ccccc3C(=O)N(Cc3cc(F)cc(C(F)(F)F)c3)[C@H]2c2ccc(CO)cc2)cc1 | 0.498 | -0.518 | 0.0046 | -0.23 | 0.146 | 0.499 | 0.969 | -3.42 (inactive) | -0.247 | 0.156 |
| C=CCNC(=O)[C@@H]1[C@H]2C(=O)O[C@H](c3ccccc3)[C@H](c3ccccc3)N2[C@H](c2ccc(OCCO)cc2)[C@@]12C(=O)Nc1ccc(C#Cc3ccc(OC)cc3)cc12 | -0.175 | 1.14 | 0.0969 | 0.73 | 1.41 | 1.24 | 1.18 | 0.994 (inactive) | 0.4 | 0.283 |
| Cc1ccc(C(C)CC(O)C2C=CC3C(=O)N(c4ccccc4)C(=O)C3N2Nc2ccc([N+](=O)[O-])cc2)o1 (stereo not given) | -0.0729 | 0.123 | 0.0757 | 0.513 | 1.51 | 1.69 | 1.2 | 0.296 (inactive) | 1.51 | 0.0373 |
| COc1ccc([Si](C)(C)[C@@H]2[C@@H](CC(=O)N3Cc4ccccc4C[C@H]3CO)O[C@]3(C(=O)N(C)c4c(Br)cc(C)cc43)[C@H]2C)cc1 | -0.184 | 1.03 | -0.083 | 0.441 | 0.557 | 0.815 | 1.12 | -3.35 (inactive) | 0.16 | -0.0672 |
| C=CCOC(=O)[C@H]1[C@@H]2C(=O)O[C@@H](c3ccccc3)[C@@H](c3ccccc3)N2[C@@H](c2ccc(OCCOC(=O)[C@@H]3C[C@@H]4C(=O)N[C@@H](CCCCN(C)C)C(=O)N4[C@@H]3c3ccc(O)cc3)cc2)[C@]12C(=O)Nc1ccc(I)cc12 | -0.617 | 1.04 | -0.0468 | 0.589 | 0.766 | 1.27 | 1.33 | -0.694 (inactive) | 0.429 | -0.112 |
| O=C1OCCC/C=C\[C@H]2OC34C=CCN(Cc5ccccc5)C(=O)[C@H]3N(CCCCCCO)C(=O)[C@@H]4C12 (stereo not given in full) | 1.26 | 1.37 | -0.0956 | -0.437 | -0.793 | 1.31 | 1.31 | 0.247 (inactive) | -0.467 | -0.0003 |
| CN(C)CCCNC(=O)[C@@]1(c2ccc([N+](=O)[O-])cc2)CC(=O)N(C2CCCCC2)[C@@H]1c1ccc(CO)cc1I | 0.284 | 1.05 | -0.087 | -0.0752 | -0.0551 | 0.314 | 1.34 | -0.635 (inactive) | -0.364 | -0.266 |
| Cc1ccc(S[C@]2(C(=O)NCC(F)(F)F)CC(=O)N(C(C)C)[C@@H]2c2ccc(CO)cc2I)cc1 | 0.163 | -0.98 | -0.04 | 0.0063 | -0.806 | 1.08 | -0.395 | -0.0636 (inactive) | -0.349 | -0.374 |
| O=C1c2ccccc2[C@](Cc2ccccc2I)(C(=O)NC2CC2)[C@H](c2ccc(CO)cc2)N1C1CCCCC1 | -0.0129 | 0.677 | -0.0989 | 0.418 | 1.48 | 1.62 | 1.41 | -4.4 (inactive) | 1.37 | -0.926 |
| CCCC=C(CCC)[C@@H](NS(=O)(=O)c1cccs1)c1ccc(C(=O)OC)cc1 | 0.002 | -0.0193 | 0.0969 | 0.646 | 1.53 | 1.94 | 1.18 | -3.86 (inactive) | 0.969 | 0.398 |
| COc1ccc([Si](C)(C)[C@@H]2[C@@H](CCO)O[C@]3(C(=O)N(Cc4ccc(N5C(=O)COc6ccccc65)cc4)c4ccccc43)[C@H]2C)cc1 | -0.0069 | 0.408 | -0.0474 | 1.24 | 1.18 | 1.01 | 1.17 | -2.74 (inactive) | 0.288 | 0.0373 |
| O=C(NCc1ccccc1)[C@@]1(CCS(=O)(=O)c2ccccc2)N=C(c2ccc(OCCCO)cc2)O[C@H]1c1ccccc1 | -0.0744 | 0.345 | 0.115 | 0.488 | 1.56 | 1.82 | 1.19 | -2.73 (inactive) | 1.6 | 0.0274 |
| CC(C)c1ccc(NN2C(C(O)C(c3ccccc3)c3ccccc3)C=CC3C(=O)N(c4ccccc4)C(=O)C32)cc1 (stereo not given) | -0.304 | -0.612 | 0.116 | 0.903 | 1.53 | 1.63 | 1.26 | 0.358 (inactive) | 1.25 | 0.452 |
| CCOC(=O)C=Cc1cc([N+](=O)[O-])ccc1O | 0.36 | -0.11 | -0.159 | -0.239 | -1 | -0.306 | 0.358 | 2.07 (inactive) | -0.31 | 0.0044 |
| COC(=O)[C@@]1(Cc2ccccc2)[C@H]2c3cc(C(=O)N4CCCC4)n(CC4CC4)c3C[C@H]2CN1C(=O)c1ccccc1 | 0.963 | 0.365 | 0.424 | 0.703 | 1.6 | 1.64 | 1.14 | 0.692 (inactive) | 2.15 | 0.337 |
| CN1C(=O)C2C=CC(C(O)c3cccs3)N(Nc3ccccc3)C2C1=O (stereo not given) | 0.0812 | 0.552 | -0.0628 | 0.415 | 0.94 | 1.22 | 1.4 | -0.263 (inactive) | 0.388 | 0.261 |
| COCCOC(=O)N1C(=O)[C@@]2(c3cc(C#CCNC(N)=O)ccc31)[C@H](C(=O)NC[C@H](O)c1ccccc1)[C@H]1C(=O)O[C@H](c3ccccc3)[C@H](c3ccccc3)N1[C@@H]2c1ccccc1OCCO | -0.12 | 0.294 | -0.0899 | 0.745 | 1.11 | 0.891 | 1.09 | -0.864 (inactive) | -0.177 | -0.113 |
| C=C(CCCC)C(=O)CC[C@H](OC(C)=O)c1cccc(OCCO)c1 | 0.137 | -0.475 | -0.148 | -0.177 | -1.47 | -0.331 | -0.159 | 0.818 (inactive) | -0.463 | -0.137 |
| CCOC(=O)C[C@H]1[C@H](OC(=O)c2ccc(C(=O)c3ccccc3)cc2)[C@@H](NC(=O)c2ccc(-c3ccccc3)cc2)c2cc(OCCCO)ccc2N1C(=O)c1ccccc1 | -0.57 | -0.264 | -0.212 | 0.577 | 0.639 | 0.771 | 0.744 | 0.805 (inactive) | 0.319 | -0.164 |
| [N-]=[N+]=NCc1ccccc1[C@@H]1OC(c2ccc(OCCCO)cc2)=N[C@]1(CCS(=O)(=O)c1ccccc1)C(=O)NCc1ccccc1 | 0.985 | 1.05 | 0.289 | 0.76 | 1.5 | 1.74 | 1.32 | -2.83 (inactive) | 1.89 | 0.683 |
| O=C(C1N=C(c2ccc(OCCCO)cc2)N(c2ccccc2)O1)N1CCOCC1 (stereo not given) | -0.428 | 0.267 | 0.0646 | 1.28 | 1.45 | 1.27 | 0.336 | 2.27 (inactive) | 0.974 | -0.113 |
| COCCCN1C(=O)[C@@]2(Cc3ccccc31)c1ccccc1C(=O)N(Cc1ccccc1C(F)(F)F)[C@H]2c1ccc(CO)cc1 | -0.774 | 0.356 | -0.123 | -0.179 | -0.16 | -0.0485 | 0.848 | -0.0864 (inactive) | 0.222 | -0.526 |
| CN1C(=O)C2C=CC(C(O)c3cc(C(F)(F)F)cc(C(F)(F)F)c3)N(N3CCCCC3)C2C1=O (stereo not given) | 0.104 | -0.392 | 0.0173 | 0.395 | 1.41 | 0.416 | 0.892 | 0.215 (inactive) | 0.498 | -0.335 |
| CC(C)(C)OC(=O)CC[C@@]12N=C(c3ccc(OCCCO)cc3)O[C@@H]1c1ccccc1N(CCS(=O)(=O)c1ccccc1)C2=O | 0.742 | 0.066 | -0.0174 | -0.366 | 0.893 | 0.729 | 1.11 | -2.9 (inactive) | 0.687 | 0.0302 |
| COC(=O)[C@@]1(Cc2ccc(F)cc2)[C@H]2c3cc(C(=O)N(C)C)n(CC4CC4)c3C[C@H]2CN1C(=O)c1ccccc1 | 2.43 | 1.04 | 0.833 | 1.27 | 1.58 | 1.6 | 1.26 | -0.115 (inactive) | 2.76 | 0.741 |
| Cc1ccc(S[C@]2(C(=O)NCCN3CCOCC3)CC(=O)N(Cc3ccccc3)[C@@H]2c2ccc(CO)cc2I)cc1 | 1.09 | -0.883 | -0.0564 | -0.165 | -1.51 | 0.742 | 1.49 | -0.456 (inactive) | -0.39 | -0.0645 |
| COc1ccc([Si](C)(C)[C@H]2[C@H](CCO)O[C@@]3(C(=O)N(Cc4ccc(N5C(=O)COc6ccccc65)cc4)c4ccccc43)[C@@H]2C)cc1 | 0.0421 | -0.271 | -0.14 | -0.164 | -0.24 | 0.774 | 0.474 | -3.99 (inactive) | -0.148 | 0.0129 |
